Rows were chosen to be rich in hits. Some 3.5% of all compounds tested hit in one or more screens of this group.
TbPYK inhibitor: qHTS of Trypanosoma Brucei Inhibitors; pyruvate kinase (Trypanosoma brucei), Q57TT1; TbPYK enzyme, Kinase-Glo Plus ATP luminescence, 45 min; Potency, µM (doses to about 76.8 µM), actives largely listed as inhibitors; hit rate 0.12% among 410,000; note: nearly all actives have a fitted effect of over 50% in size
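Enzyme and substrate buffer are dispensed first and compound is pin-transferred. ADP at 130 uM final then starts the reaction, which runs 45 min at room temperature. Detection reagent is added for 10 min before luminescence is imaged.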
FBPA Giardia inh: qHTS Assay for Inhibitors of Fructose-1,6-bisphosphate Aldolase from Giardia Lamblia; purified Giardia FBPA; hit rate 0.71% among 290,000; A8B2U2; Potency, µM (top dose mostly 59.6 µM), hits mostly inhibitors; note: nearly all actives have a fitted effect of over 55% in size
Target sequence (A8B2U2 whole entry, looked up): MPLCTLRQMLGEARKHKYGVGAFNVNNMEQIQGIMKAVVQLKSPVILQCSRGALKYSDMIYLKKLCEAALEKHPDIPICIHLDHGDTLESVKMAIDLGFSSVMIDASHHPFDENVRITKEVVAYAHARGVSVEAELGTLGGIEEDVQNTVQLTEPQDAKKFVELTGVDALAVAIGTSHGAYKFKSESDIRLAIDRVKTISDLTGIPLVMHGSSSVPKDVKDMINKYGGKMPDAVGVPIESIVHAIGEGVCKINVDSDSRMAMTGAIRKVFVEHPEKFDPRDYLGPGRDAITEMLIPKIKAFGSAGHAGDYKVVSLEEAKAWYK
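Giardia FBPA (40 nM reagent) was preincubated 10 min at RT with compound (up to 57.5 uM final), then substrate plus GAPDH/TPI/NAD/arsenate coupling system with diaphorase/resazurin was added; resorufin fluorescence (525/598 nm) was read after 20 min.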
LmPK inhibitor: qHTS Assay for Inhibitors of Leishmania Mexicana Pyruvate Kinase (LmPK) | Q27686 | purified LmPK, Kinase-Glo ATP luminescence, 1 h | Potency, µM (doses to about 57.5 µM), usual class: inhibitors | hit rate 0.37% among 290,000 | AID 1721, 2009
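Purified LmPK (0.1 nM) converted ADP (0.1 mM) to ATP with PEP (0.5 mM) in imidazole buffer pH 7.2 with KCl and MgCl2, 1 h at room temperature. ATP was read by Kinase-Glo luminescence; data normalized to uninhibited and no-enzyme controls.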
NS1 inh: qHTS Assay for Inhibitors of Influenza NS1 Protein Function; Potency, µM (doses to about 46.1 µM); hit rate 0.4% among 270,000; calls by dose curve; note: actives are rising curves; nearly all actives have a fitted effect of over 50% in size
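S. cerevisiae expressing influenza A NS1, grown in glucose, washed, then diluted 1:100 into pH 6.0 -URA galactose medium with 23 nl compound. Growth recovery read as OD600; NS1-free strain serves as control.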
Sm TGR inh: qHTS Assay for the Inhibitors of Schistosoma Mansoni Peroxiredoxins. Potency, µM (highest dose often 114 µM), actives largely listed as inhibitors. purified TGR, DTNB reduction, TNB absorbance 405 nm. hit rate 3% among 360,000. AID 485364, 2010; note: nearly all actives have a fitted effect of over 60% in size
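First, TGR (20 nM dispensed) and NADPH were mixed with compound. Second, a 15 min room-temperature incubation followed. Third, further NADPH and then DTNB were added to start the reaction. Finally, TNB absorbance was monitored kinetically.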
RE007 growth inh: qHTS Assay for Inhibitors of the HIV-1 protein Vpr | S. pombe RE007 Vpr strain, BacTiter-Glo ATP luminescence, 24 h | Potency, µM (doses to about 92.2 µM), hits mostly inhibitors | hit rate 0.21% among 360,000; active = well fitted falling curve with a large enough effect; inconclusive = small, poorly fitted or top-dose-only effect; inactive = no such curve, though single readings can be large or run the other way; note: nearly all actives have a fitted effect of over 50% in size
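Fission yeast RE007 carrying one integrated HIV-1 vpr copy, seeded at OD 0.01 in PMG+AL medium with 23 nL pinned compound. Grown 24 h at 30 degrees; viability read by BacTiter-Glo luminescence after 5 min.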
Numbers stand for hits; - = inactive; ? = inconclusive; . = no result given; [ ] = remark or other dose. Unless noted, calls come from the whole dose curve; as a rule, active = well fitted curve in the direction sought with a large enough effect; inconclusive = small, poorly fitted or top-dose-only effect, or another doubt; inactive = no such curve, though single readings can be large; an effect the other way counts as inactive or inconclusive.

SMILES | TbPYK inhibitor | FBPA Giardia inh | LmPK inhibitor | NS1 inh | Sm TGR inh | RE007 growth inh
O=C(N/N=C/c1ccc([N+](=O)[O-])s1)c1ccccc1 | - | - | - | . | - | -
Cc1cc(NC(=O)c2cc(-c3ccc(F)cc3)on2)nn1Cc1ccc(Cl)cc1 | - | . | . | . | - | .
CCOc1ccc(NC(=O)C(c2ccccn2)N(C(=O)CCl)c2ccc(OCC)cc2)cc1 (stereo not given) | - | ? | - | - | 45µM | -
Cc1ccc(CNC(=O)CCS(=O)(=O)c2cc(Br)cc3c2N(C(=O)C2CC2)CC3)cc1 | - | . | . | . | - | .
O=C1NC2=C(CCc3ccccc32)C(c2ccc(Br)cc2)N1 (stereo not given) | - | ? | - | - | 50.1µM | -
O=C1c2ccccc2C(=O)N1OS(=O)(=O)c1ccccc1 | . | - | ? | - | 1.3µM | .
CCc1ccc(/C=C2\Oc3ccc(C(=O)OC)cc3C2=O)cc1 | - | - | - | - | - | -
COc1ccccc1C(=O)NCC(=O)NNc1ncnc(N)c1[N+](=O)[O-] | . | ? | - | - | - | .
Cc1ccc(S(=O)(=O)CCc2nnc(NC(=O)CCl)s2)cc1C | - | - | - | - | 5µM | -
O=c1c(Cl)c(NCCO)cnn1-c1cccc(Cl)c1 | - | - | - | . | - | -
Cc1cc(-c2onc3ccc(Cl)cc23)ccc1O | - | - | - | - | 40µM | -
CCOC(=O)c1nnc2c(-c3ccc(Cl)cc3)c(C)nn2c1C | - | . | . | . | - | .
Cc1c(N)c(C)c([N+](=O)[O-])c(C)c1[N+](=O)[O-] | - | - | - | - | - | -
COc1ccc(C(=O)NC(=S)Nc2ccc(N3CCCC3)cc2)cc1 | - | - | - | . | - | -
COc1ccc(C)cc1NS(=O)(=O)c1c(C)nc2sc(C)cn2c1=O | - | . | . | . | - | .
O=C(CCl)N=c1sccn1Cc1ccccc1Cl | - | - | - | - | - | -
CN(Cc1ccccc1)C(=O)CSc1nnc(-c2ccco2)n1-c1ccccc1 | - | - | - | - | 32µM | ?
S=c1[nH]c(-c2ccccc2)cn1/N=C/c1ccc(Br)cc1 | - | - | - | - | - | -
O=C(Nc1ccc(C(=O)N2CCCC2)cc1)c1ccc2c(c1)OCO2 | - | - | 15.8µM | - | - | ?
COc1cc(CNc2ccc(N3CCCC3)cc2)ccc1OCc1ccccc1 | ? | ? | - | - | 45µM | ?
COc1ccc(-n2c(-c3ccc(Br)cc3)n[nH]c2=S)cc1 | ? | - | 10µM | ? | - | -
COc1ccc(Cl)cc1N1Cc2ccccc2C1 | - | - | - | - | 45µM | -
O=C(CC(c1ccc(F)cc1)c1ccco1)Nc1nccs1 (stereo not given) | - | - | - | - | 40µM | -
CC(=O)N1CCc2c(sc3c2c(=O)n(-c2ccccc2Cl)c(=O)n3C)C1 | - | . | . | . | - | .
Cc1ccc(NC(=O)C2CC(=O)Nc3ncnn32)c(C)c1 (stereo not given) | - | - | - | - | 56µM | -
SMILES | TbPYK inhibitor | FBPA Giardia inh | LmPK inhibitor | NS1 inh | Sm TGR inh | RE007 growth inh
CC1(C)Cc2c(C#N)c(N3CCN(C(=O)c4ccccc4Cl)CC3)nc(-c3ccco3)c2CS1 | - | - | - | - | 3.55µM | -
N#CC(C#N)=C1C=CC=CN1/C(=C\c1ccco1)C(=O)c1ccccc1 | - | - | - | - | 2.82µM | -
CCCCCn1c(=O)c(C(=O)Nc2ccccc2C)c(O)c2ccccc21 | - | - | - | - | - | -
O=C(NC(=S)Nc1ccc(N2CCOCC2)cc1)c1ccccc1 | - | - | - | . | 16µM | -
COc1ccc(C(=O)NC(=S)Nc2ccc(CN3CCOCC3)cc2)cc1OC | - | - | - | - | 20µM | -
Cc1ccc2c(c1)cc(C(=O)NCc1ccc(F)cc1)n2C | - | . | . | . | - | .
Brc1ccc(-c2nc(-c3ccncc3)no2)o1 | - | - | - | - | - | -
COc1ccc(N2C(=O)CC(Sc3nc(C)c4c(n3)CCCC4)C2=O)cc1 (stereo not given) | - | - | - | - | - | -
CC(=O)N1CCc2cc(Br)cc(S(=O)(=O)CCC(=O)N3CCN(c4ccccc4Cl)CC3)c21 | - | . | . | . | - | .
c1ccc(-c2ccc(-c3nc(-c4ccncc4)no3)cc2)cc1 | - | - | - | - | -[11.4 µM] | -
O=C(/C=C/c1ccco1)Nc1ccccn1 | - | - | 14µM | - | - | -
Oc1ccc(/C=N/Nc2ccc(Cl)nn2)c(O)c1O | - | ? | - | - | 14µM | .
CCOC(=O)C(CC)n1nnc2sc(-c3ccccc3)cc2c1=O (stereo not given) | - | . | . | . | - | .
Cc1ccnc(NS(=O)(=O)c2ccc(NC(=O)C(C)(C)Oc3ccc(Cl)cc3)cc2)n1 | - | . | . | . | - | .
Cc1nc2cnc(N3CCOCC3)nc2n(C[C@H]2CCCO2)c1=O | . | - | . | . | . | .
O=C(/C=C/c1ccc([N+](=O)[O-])s1)N1CCN(c2ccccc2)CC1 | - | - | - | - | - | -
COc1ccc(NS(=O)(=O)c2ccc(NC(=S)NC(=O)c3cccc(F)c3)cc2)nn1 | - | - | - | - | 45µM | -
COc1cccc(N2CCN(C(=O)/C=C/c3ccco3)CC2)c1 | - | - | - | . | 22µM | -
Cn1cc(Br)c(NC(=O)/C=C/C(=O)O)n1 | - | ? | - | - | 0.631µM | -
Cc1ccc(Nc2ccc(N3CCN(C(=O)c4cccc([N+](=O)[O-])c4)CC3)nn2)cc1 | - | . | . | . | - | .
O=C(CCS(=O)(=O)c1ccccc1)Nc1nc2c(s1)COc1ccccc1-2 | - | - | - | - | 32µM | -
COc1ccc(C2CC(=O)N3CN(C4CCCCC4)CSC3=C2C#N)c(OC)c1 (stereo not given) | 18µM | . | . | . | 3.2µM | .
Cc1ccc(/C=N\NC(=O)Cc2cccn2C)o1 | - | - | -[11.5 µM] | . | ? | -
